Consider ten compounds from PubChem BioAssay (NCI).

The panel holds about 79,000 compounds, 15% with a hit somewhere; the sample as a whole holds those more often. Unmarked numbers belong to inactive results. The source made the active and inactive calls. Rule as the data show it: active = growth inhibition above about 70%; inactive = the rest.

Test [1] can be described thus: NCI Yeast Anticancer Drug Screen. Data for the rad50 strain (AID 155).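 Also: 0% = growth of vehicle-only cultures of the same strain.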 The note with it: S. cerevisiae rad50 strain growth inhibition, hits give high values. Put shortly: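 Growth of the mutant yeast was measured after compound exposure and referenced to vehicle-treated cultures.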
Test [2] in a line: NCI Yeast Anticancer Drug Screen. Data for the mec2-1 strain (AID 157). The note with it: S. cerevisiae mec2-1 strain, hits give high values. The method, boiled down:
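Each compound was tested on mec2-1 yeast, a strain altered in DNA damage repair or cell cycle control. Growth inhibition is reported relative to vehicle.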

Test [3] can be described thus: NCI Yeast Anticancer Drug Screen. Data for the sgs1 mgt1 strain (AID 161).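 Also: 0% = growth of cultures given vehicle only.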 The note with it: S. cerevisiae sgs1 mgt1 strain, hits give high values. Put shortly: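 Inhibition of yeast growth, normalised to vehicle-treated controls, is reported for a strain bearing genetic alterations in DNA damage repair.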
A short description of test [4]: NCI Yeast Anticancer Drug Screen. Data for the cln2 rad14 strain (AID 165).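 Also: 0% = growth equal to vehicle treated cultures.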 The note with it: S. cerevisiae cln2 rad14 strain, hits give high values. Put shortly: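 Test compounds were added to cln2 rad14 yeast cultures; inhibition of growth was then determined by comparison with vehicle treatment.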
Test [5] in a line: NCI Yeast Anticancer Drug Screen. Data for the bub3 strain (AID 167). The note with it: S. cerevisiae bub3 mutant strain, hits give high values. The method, boiled down: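 Whole-cell yeast assay. The mutant strain was incubated with compounds, and growth inhibition was determined by comparison with vehicle-treated cells.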
Test [6] can be described thus: NCI Yeast Anticancer Drug Screen. Data for the mlh1 rad18 strain (AID 175). Particulars: S. cerevisiae mlh1 rad18 strain growth inhibition, hits give high values. Put shortly:
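Inhibition values reflect reduced growth of mutant yeast versus vehicle-treated controls following compound exposure; the mutations affect DNA damage repair.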

The mark [7] stands for this setting: at 5.0 µM (retest, dose inferred, filed as 0.5).
Where [8] appears, read: at 50.0 µM (retest, dose inferred, filed as 5.0).

In the case of `CCCCCSc1nc2ncnc(N)c2[nH]1`, the growth inhibition in test [1] (setting [7]) is 1%; in test [1] (setting [8]), 4%; in test [1] (at 50.0 µM), 6.25%; in test [2] (setting [7]), 1%; in test [2] (setting [8]), 9%; in test [2] (at 50.0 µM) it was -2.95%. Further, the growth inhibition in test [3] (setting [7]) is -10%; in test [3] (setting [8]), -2%; in test [3] (at 50.0 µM), 1.65%; in test [4] (setting [7]), 4%; in test [4] (setting [8]) it was 6%; in test [4] (at 50.0 µM) it was 28.9%. Also, the growth inhibition in test [5] (setting [7]) is 7%; in test [5] (setting [8]), 16%; in test [5] (at 50.0 µM), -5.5%; in test [6] (setting [7]), 0%; in test [6] (setting [8]), 8%; in test [6] (at 50.0 µM) it was -14.5%.
With `Cc1ccccc1NC(=O)CSC(N)=O`, the growth inhibition was 2% in test [1] (setting [7]); 26% in test [1] (setting [8]); 82.1% (active) in test [1] (at 50.0 µM); -1% in test [2] (setting [7]); 34% in test [2] (setting [8]); 60.4% in test [2] (at 50.0 µM). Moreover, the growth inhibition is 1% in test [3] (setting [7]); 36% in test [3] (setting [8]); 91.8% (active) in test [3] (at 50.0 µM); 5% in test [4] (setting [7]); 6% in test [4] (setting [8]); 55% in test [4] (at 50.0 µM). The growth inhibition was 1% in test [5] (setting [7]); 66% in test [5] (setting [8]); 87.3% (active) in test [5] (at 50.0 µM); 0% in test [6] (setting [7]); 29% in test [6] (setting [8]); 83% (active) in test [6] (at 50.0 µM).
In the case of `CC(=O)OC(C)(C)N=Nc1ccc(Br)cc1`, the growth inhibition in test [1] (setting [7]) is 86% (active); in test [1] (setting [8]), 99% (active); in test [1] (at 50.0 µM), 97.9% (active); in test [2] (setting [7]), 31%; in test [2] (setting [8]) it was 99% (active); in test [2] (at 50.0 µM) it was 98.1% (active). For the same compound, the growth inhibition is 60% in test [3] (setting [7]); 97% (active) in test [3] (setting [8]); 98.2% (active) in test [3] (at 50.0 µM); 51% in test [4] (setting [7]); 94% (active) in test [4] (setting [8]); 97.3% (active) in test [4] (at 50.0 µM). Also, the growth inhibition in test [5] (setting [7]) is 78% (active); in test [5] (setting [8]), 99% (active); in test [5] (at 50.0 µM), 97.2% (active); in test [6] (setting [7]), 63%; in test [6] (setting [8]), 99% (active); in test [6] (at 50.0 µM) it was 98.2% (active).
As to `CC(C)=CC(=O)OC(CCCc1ccccc1)c1ccc2c(c1)OCO2` (stereo not given), the growth inhibition in test [1] (setting [7]) is 5%; in test [1] (setting [8]), -5%; in test [1] (at 50.0 µM), -4.6%; in test [2] (setting [7]) it was 7%; in test [2] (setting [8]), -16%; in test [2] (at 50.0 µM) it was -13.2%. The growth inhibition was -6% in test [3] (setting [7]); 9% in test [3] (setting [8]); -4.75% in test [3] (at 50.0 µM); 0% in test [4] (setting [7]); 3% in test [4] (setting [8]); 0.35% in test [4] (at 50.0 µM). For the same compound, the growth inhibition in test [5] (setting [7]) was 35%; in test [5] (setting [8]) it was 33%; in test [5] (at 50.0 µM) it was 50%; in test [6] (setting [7]), 2%; in test [6] (setting [8]), 14%; in test [6] (at 50.0 µM), -8.25%.
For `Cc1cc(Br)ccc1NC(=O)/C=C/C(=O)O`, the growth inhibition in test [1] (setting [7]) is -23%; in test [1] (setting [8]), -36%; in test [1] (at 50.0 µM) it was 0.1%; in test [2] (setting [7]), -24%; in test [2] (setting [8]), -5%; in test [2] (at 50.0 µM), 4.25%. Also, the growth inhibition in test [3] (setting [7]) is -17%; in test [3] (setting [8]), -4%; in test [3] (at 50.0 µM), 17.4%; in test [4] (setting [7]) it was 10%; in test [4] (setting [8]) it was 22%; in test [4] (at 50.0 µM) it was 7.15%. Further, the growth inhibition in test [5] (setting [7]) was -4%; in test [5] (setting [8]) it was -13%; in test [5] (at 50.0 µM), 20.2%; in test [6] (setting [7]) it was 0%; in test [6] (setting [8]) it was -16%; in test [6] (at 50.0 µM) it was 1.25%.
With `Cc1nc2c(Cl)nc(Cl)nc2s1`, the growth inhibition in test [1] (setting [7]) is -10%; in test [1] (setting [8]), 98% (active); in test [1] (at 50.0 µM), 98.5% (active); in test [2] (setting [7]) it was 35%; in test [2] (setting [8]) it was 98% (active); in test [2] (at 50.0 µM) it was 98.5% (active). Moreover, the growth inhibition is 20% in test [3] (setting [7]); 97% (active) in test [3] (setting [8]); 98.7% (active) in test [3] (at 50.0 µM); -8% in test [4] (setting [7]); 97% (active) in test [4] (setting [8]); 95.5% (active) in test [4] (at 50.0 µM). Besides, the growth inhibition was 15% in test [5] (setting [7]); 98% (active) in test [5] (setting [8]); 98.3% (active) in test [5] (at 50.0 µM); 23% in test [6] (setting [7]); 97% (active) in test [6] (setting [8]); 98.2% (active) in test [6] (at 50.0 µM).
For the compound `CC(C)(C)NC(=S)N/N=C/c1ccccc1O`, the growth inhibition is 48% in test [1] (setting [7]); 66% in test [1] (setting [8]); 89% (active) in test [1] (at 50.0 µM); 25% in test [2] (setting [7]); 73% (active) in test [2] (setting [8]); 88.8% (active) in test [2] (at 50.0 µM). Further, the growth inhibition in test [3] (setting [7]) was 40%; in test [3] (setting [8]), 88% (active); in test [3] (at 50.0 µM) it was 92.5% (active); in test [4] (setting [7]), 24%; in test [4] (setting [8]) it was 59%; in test [4] (at 50.0 µM), 87.2% (active). Besides, the growth inhibition in test [5] (setting [7]) is 36%; in test [5] (setting [8]) it was 78% (active); in test [5] (at 50.0 µM), 88.2% (active); in test [6] (setting [7]), 48%; in test [6] (setting [8]) it was 96% (active); in test [6] (at 50.0 µM), 91% (active).
With `O=S(=O)(OI(OI(OS(=O)(=O)C(F)(F)F)c1ccccc1)c1ccccc1)C(F)(F)F`, the growth inhibition was 58% in test [1] (setting [7]); 97% (active) in test [1] (setting [8]); 89.2% (active) in test [1] (at 50.0 µM); 48% in test [2] (setting [7]); 98% (active) in test [2] (setting [8]); 91.5% (active) in test [2] (at 50.0 µM). The growth inhibition in test [3] (setting [7]) is 44%; in test [3] (setting [8]), 98% (active); in test [3] (at 50.0 µM), 91.7% (active); in test [4] (setting [7]), 27%; in test [4] (setting [8]), 92% (active); in test [4] (at 50.0 µM), 91.1% (active). Further, the growth inhibition is 65% in test [5] (setting [7]); 98% (active) in test [5] (setting [8]); 91% (active) in test [5] (at 50.0 µM); 75% (active) in test [6] (setting [7]); 97% (active) in test [6] (setting [8]); 89.2% (active) in test [6] (at 50.0 µM).
Consider `O=[N+]([O-])/C(C=Nc1ccccc1)=C/Nc1ccccc1`, for which the growth inhibition in test [1] (setting [7]) was -17%; in test [1] (setting [8]), 51%; in test [1] (at 50.0 µM), 71.5% (active); in test [2] (setting [7]) it was -10%; in test [2] (setting [8]), 33%; in test [2] (at 50.0 µM), 67.3%. The growth inhibition was 2% in test [3] (setting [7]); 46% in test [3] (setting [8]); 83.5% (active) in test [3] (at 50.0 µM); -6% in test [4] (setting [7]); 48% in test [4] (setting [8]); 37.5% in test [4] (at 50.0 µM). The growth inhibition is 16% in test [5] (setting [7]); 73% (active) in test [5] (setting [8]); 31.6% in test [5] (at 50.0 µM); -15% in test [6] (setting [7]); 83% (active) in test [6] (setting [8]); 76.6% (active) in test [6] (at 50.0 µM).
Consider `O=C(Nc1ccc(Cl)cc1)OCC1C2C=CC(C2)C1CO` (stereo not given), for which the growth inhibition was 6% in test [1] (setting [7]); 95% (active) in test [1] (setting [8]); 86.8% (active) in test [1] (at 50.0 µM); -1% in test [2] (setting [7]); 97% (active) in test [2] (setting [8]); 75.7% (active) in test [2] (at 50.0 µM). For the same compound, the growth inhibition in test [3] (setting [7]) was 2%; in test [3] (setting [8]) it was 97% (active); in test [3] (at 50.0 µM) it was 98.4% (active); in test [4] (setting [7]), 2%; in test [4] (setting [8]), 89% (active); in test [4] (at 50.0 µM), 66.5%. Moreover, the growth inhibition in test [5] (setting [7]) was -3%; in test [5] (setting [8]), 92% (active); in test [5] (at 50.0 µM), 92.9% (active); in test [6] (setting [7]), 5%; in test [6] (setting [8]), 97% (active); in test [6] (at 50.0 µM), 77.8% (active).
